The record followed here is ChEMBL document CHEMBL1961873, “Compounds: GSK PKIS; Assays: Nanosyn kinase panel” (2012).

In test [1] the target is T1, Mitogen-activated protein kinase 12 (Homo sapiens) (UniProt P53778).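 Further: values are averaged p38gamma kinase inhibition readings, compounds tested at 1 µM.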
T1 sequence (whole entry): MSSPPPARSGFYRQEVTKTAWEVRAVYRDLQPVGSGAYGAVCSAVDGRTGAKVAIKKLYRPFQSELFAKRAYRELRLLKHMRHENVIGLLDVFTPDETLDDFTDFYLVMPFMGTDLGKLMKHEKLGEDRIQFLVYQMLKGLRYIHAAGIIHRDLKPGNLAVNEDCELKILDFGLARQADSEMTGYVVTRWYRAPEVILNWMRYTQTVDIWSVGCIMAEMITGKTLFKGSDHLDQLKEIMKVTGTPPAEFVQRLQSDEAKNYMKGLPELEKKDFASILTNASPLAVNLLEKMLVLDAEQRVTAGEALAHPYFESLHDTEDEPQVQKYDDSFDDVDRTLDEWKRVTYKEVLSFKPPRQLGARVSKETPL
Particulars: at 1 µM.

For test [2], the target named is SRSF protein kinase 1 (Homo sapiens) (UniProt Q96SB4). The following applies: at 0.1 µM.
Sequence of SRSF protein kinase 1 (Homo sapiens) (Q96SB4 whole entry): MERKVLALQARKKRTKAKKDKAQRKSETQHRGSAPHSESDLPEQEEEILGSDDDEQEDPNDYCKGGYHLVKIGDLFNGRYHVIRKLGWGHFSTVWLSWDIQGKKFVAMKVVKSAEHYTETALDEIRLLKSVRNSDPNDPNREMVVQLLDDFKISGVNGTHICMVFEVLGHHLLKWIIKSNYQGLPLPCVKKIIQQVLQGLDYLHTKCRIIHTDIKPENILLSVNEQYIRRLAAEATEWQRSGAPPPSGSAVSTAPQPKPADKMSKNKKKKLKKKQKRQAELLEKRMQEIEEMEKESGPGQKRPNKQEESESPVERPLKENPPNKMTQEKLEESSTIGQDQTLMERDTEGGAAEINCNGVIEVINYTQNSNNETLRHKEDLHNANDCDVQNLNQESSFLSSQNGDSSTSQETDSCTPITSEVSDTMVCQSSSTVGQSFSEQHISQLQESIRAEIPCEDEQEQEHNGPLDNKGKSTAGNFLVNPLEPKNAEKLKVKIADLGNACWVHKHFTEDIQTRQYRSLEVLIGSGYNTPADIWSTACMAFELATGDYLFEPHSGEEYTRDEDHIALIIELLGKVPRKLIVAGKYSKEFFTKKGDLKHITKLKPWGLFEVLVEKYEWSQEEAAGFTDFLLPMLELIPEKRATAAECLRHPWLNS
Test [3] has the same target. The following applies: at 1 µM.
The target of test [4] is Phosphatidylinositol 4,5-bisphosphate 3-kinase catalytic subunit alpha isoform (Homo sapiens) (UniProt P42336). The following applies: at 0.1 µM.
Sequence of Phosphatidylinositol 4,5-bisphosphate 3-kinase catalytic subunit alpha isoform (Homo sapiens) (P42336 whole entry, canonical isoform): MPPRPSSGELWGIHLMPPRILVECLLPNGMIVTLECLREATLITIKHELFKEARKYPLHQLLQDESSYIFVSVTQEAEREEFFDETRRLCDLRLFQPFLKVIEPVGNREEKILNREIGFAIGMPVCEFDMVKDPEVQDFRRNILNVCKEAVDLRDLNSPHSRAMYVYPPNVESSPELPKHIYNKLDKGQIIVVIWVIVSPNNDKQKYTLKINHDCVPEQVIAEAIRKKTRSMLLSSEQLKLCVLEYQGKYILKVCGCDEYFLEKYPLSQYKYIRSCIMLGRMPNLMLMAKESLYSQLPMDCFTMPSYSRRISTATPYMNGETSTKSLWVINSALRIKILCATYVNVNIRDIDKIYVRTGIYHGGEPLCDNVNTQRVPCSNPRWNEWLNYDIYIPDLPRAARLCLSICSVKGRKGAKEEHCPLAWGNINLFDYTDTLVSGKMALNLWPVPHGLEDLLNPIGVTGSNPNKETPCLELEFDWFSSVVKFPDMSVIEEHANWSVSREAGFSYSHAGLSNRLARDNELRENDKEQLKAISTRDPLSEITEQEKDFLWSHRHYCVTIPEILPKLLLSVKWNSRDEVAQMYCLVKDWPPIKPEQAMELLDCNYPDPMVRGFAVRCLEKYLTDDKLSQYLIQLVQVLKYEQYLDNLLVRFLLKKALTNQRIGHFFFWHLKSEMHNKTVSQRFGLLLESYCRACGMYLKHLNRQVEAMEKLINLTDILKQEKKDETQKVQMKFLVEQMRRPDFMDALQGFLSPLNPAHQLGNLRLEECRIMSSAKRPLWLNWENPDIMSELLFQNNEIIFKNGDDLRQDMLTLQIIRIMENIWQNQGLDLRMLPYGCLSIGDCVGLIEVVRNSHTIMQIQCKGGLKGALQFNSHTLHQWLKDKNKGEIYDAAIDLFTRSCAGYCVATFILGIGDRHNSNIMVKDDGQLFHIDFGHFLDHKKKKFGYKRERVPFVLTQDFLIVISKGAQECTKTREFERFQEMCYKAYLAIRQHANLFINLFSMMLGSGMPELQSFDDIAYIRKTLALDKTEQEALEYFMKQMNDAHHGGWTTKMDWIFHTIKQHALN
Test [5] shares this target. Particulars: at 1 µM.
Test [6] concerns the target T2, Phosphatidylinositol 4,5-bisphosphate 3-kinase catalytic subunit delta isoform (Homo sapiens) (UniProt O00329).
T2 sequence (whole entry): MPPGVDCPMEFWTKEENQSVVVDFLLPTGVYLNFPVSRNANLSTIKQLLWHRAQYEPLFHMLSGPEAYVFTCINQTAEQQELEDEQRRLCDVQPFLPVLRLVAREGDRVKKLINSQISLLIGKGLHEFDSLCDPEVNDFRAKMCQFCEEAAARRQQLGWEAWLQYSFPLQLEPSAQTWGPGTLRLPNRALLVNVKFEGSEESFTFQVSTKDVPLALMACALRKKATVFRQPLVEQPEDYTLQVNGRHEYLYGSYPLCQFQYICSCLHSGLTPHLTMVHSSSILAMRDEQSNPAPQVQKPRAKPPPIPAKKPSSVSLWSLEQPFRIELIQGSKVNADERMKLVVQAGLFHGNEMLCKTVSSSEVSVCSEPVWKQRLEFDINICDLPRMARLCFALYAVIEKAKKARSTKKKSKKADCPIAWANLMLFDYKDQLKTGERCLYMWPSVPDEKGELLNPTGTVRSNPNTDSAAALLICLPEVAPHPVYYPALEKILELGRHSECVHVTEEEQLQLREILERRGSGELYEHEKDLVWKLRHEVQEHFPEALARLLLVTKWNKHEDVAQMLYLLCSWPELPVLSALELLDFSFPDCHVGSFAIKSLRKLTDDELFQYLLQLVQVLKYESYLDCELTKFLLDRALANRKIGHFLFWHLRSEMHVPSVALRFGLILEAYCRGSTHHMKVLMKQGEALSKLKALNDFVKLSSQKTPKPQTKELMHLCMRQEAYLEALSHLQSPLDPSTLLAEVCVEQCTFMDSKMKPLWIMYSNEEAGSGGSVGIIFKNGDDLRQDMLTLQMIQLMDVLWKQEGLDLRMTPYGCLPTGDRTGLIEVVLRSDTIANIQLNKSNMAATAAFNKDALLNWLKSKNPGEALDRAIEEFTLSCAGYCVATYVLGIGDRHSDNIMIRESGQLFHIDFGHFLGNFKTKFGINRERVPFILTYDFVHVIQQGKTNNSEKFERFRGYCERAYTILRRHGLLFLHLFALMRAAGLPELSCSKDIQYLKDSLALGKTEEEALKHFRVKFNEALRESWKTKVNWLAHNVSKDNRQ
Particulars: at 0.1 µM.

The target of test [7] is T2, Phosphatidylinositol 4,5-bisphosphate 3-kinase catalytic subunit delta isoform (Homo sapiens). The following applies: at 1 µM.
For test [8], the target named is Phosphatidylinositol 4-kinase beta (Homo sapiens) (UniProt Q9UBF8). The following applies: at 0.1 µM.
Sequence of Phosphatidylinositol 4-kinase beta (Homo sapiens) (Q9UBF8 2-816 limits assumed): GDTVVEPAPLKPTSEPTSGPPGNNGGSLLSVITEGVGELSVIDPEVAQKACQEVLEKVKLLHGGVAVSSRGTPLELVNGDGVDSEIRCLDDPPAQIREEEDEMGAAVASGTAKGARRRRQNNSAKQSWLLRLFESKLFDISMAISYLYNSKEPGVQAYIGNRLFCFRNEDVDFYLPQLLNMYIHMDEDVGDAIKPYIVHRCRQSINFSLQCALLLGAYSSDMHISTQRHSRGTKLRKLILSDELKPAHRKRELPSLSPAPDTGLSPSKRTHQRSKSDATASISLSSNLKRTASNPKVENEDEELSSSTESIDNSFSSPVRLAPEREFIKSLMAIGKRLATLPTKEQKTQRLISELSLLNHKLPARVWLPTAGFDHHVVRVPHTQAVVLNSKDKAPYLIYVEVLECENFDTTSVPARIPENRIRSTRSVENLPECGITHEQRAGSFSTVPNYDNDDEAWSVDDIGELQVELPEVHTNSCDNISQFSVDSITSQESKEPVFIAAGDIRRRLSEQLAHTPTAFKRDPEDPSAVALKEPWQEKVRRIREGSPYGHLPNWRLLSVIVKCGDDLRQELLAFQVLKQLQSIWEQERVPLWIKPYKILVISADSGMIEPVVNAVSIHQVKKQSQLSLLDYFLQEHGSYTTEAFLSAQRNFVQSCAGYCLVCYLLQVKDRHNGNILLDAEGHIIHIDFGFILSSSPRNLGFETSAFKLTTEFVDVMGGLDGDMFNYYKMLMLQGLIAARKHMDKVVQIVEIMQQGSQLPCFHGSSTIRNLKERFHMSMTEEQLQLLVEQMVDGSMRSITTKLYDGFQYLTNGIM
For test [9] the target is unchanged. Particulars: at 1 µM.
The target in test [10] is Sphingosine kinase 1 (Homo sapiens) (UniProt Q9NYA1). The following applies: at 0.1 µM.
Sequence of Sphingosine kinase 1 (Homo sapiens) (Q9NYA1 whole entry): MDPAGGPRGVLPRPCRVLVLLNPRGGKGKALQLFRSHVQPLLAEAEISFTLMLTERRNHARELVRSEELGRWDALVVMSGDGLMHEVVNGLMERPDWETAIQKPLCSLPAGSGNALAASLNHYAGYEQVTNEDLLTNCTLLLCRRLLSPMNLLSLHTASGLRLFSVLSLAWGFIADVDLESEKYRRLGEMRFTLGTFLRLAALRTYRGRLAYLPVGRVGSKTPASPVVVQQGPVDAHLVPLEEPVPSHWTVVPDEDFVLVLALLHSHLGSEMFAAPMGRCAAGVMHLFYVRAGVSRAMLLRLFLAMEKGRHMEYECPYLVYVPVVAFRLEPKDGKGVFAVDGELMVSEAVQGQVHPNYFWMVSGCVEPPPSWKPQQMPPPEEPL
Test [11] shares this target. Particulars: at 1 µM.
Test [12] deals with T3, Sphingosine kinase 2 (Homo sapiens) (UniProt Q9NRA0).
T3 sequence (whole entry): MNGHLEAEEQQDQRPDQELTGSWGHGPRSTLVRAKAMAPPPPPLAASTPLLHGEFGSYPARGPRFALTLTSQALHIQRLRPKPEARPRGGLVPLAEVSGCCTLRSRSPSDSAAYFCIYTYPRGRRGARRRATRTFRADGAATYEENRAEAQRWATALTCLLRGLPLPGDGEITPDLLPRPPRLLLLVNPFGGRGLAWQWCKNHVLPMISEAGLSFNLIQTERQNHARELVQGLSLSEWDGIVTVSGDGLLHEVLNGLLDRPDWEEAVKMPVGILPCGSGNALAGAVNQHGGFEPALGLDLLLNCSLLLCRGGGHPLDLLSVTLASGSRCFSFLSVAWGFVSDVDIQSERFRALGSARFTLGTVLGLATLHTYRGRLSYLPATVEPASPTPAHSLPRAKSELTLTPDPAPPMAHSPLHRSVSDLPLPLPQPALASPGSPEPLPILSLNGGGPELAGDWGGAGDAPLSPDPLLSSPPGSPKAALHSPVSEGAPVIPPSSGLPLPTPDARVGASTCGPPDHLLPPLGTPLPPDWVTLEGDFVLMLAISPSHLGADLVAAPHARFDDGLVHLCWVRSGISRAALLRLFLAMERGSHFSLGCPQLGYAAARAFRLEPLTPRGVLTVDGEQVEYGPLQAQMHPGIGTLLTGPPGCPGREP
Particulars: at 0.1 µM.

The target in test [13] is T3, Sphingosine kinase 2 (Homo sapiens). Particulars: at 1 µM.
In test [14] the target is Casein kinase II subunit alpha (Homo sapiens) (UniProt P68400). Particulars: at 0.1 µM.
Sequence of Casein kinase II subunit alpha (Homo sapiens) (P68400 whole entry, looked up): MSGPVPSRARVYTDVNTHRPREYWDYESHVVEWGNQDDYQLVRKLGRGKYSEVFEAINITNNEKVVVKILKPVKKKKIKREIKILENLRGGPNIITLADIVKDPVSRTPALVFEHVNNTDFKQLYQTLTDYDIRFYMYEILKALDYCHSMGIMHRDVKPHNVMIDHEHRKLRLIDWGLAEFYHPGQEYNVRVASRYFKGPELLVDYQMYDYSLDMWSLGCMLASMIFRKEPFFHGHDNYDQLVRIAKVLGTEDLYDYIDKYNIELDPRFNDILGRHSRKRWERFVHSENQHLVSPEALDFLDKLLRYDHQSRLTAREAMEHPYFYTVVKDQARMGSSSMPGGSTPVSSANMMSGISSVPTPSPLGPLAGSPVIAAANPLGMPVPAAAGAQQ
The target is the same in test [15]. The following applies: at 1 µM.
The target in test [16] is T4, Inhibitor of nuclear factor kappa-B kinase subunit alpha (Homo sapiens) (UniProt O15111).
T4 sequence (whole entry): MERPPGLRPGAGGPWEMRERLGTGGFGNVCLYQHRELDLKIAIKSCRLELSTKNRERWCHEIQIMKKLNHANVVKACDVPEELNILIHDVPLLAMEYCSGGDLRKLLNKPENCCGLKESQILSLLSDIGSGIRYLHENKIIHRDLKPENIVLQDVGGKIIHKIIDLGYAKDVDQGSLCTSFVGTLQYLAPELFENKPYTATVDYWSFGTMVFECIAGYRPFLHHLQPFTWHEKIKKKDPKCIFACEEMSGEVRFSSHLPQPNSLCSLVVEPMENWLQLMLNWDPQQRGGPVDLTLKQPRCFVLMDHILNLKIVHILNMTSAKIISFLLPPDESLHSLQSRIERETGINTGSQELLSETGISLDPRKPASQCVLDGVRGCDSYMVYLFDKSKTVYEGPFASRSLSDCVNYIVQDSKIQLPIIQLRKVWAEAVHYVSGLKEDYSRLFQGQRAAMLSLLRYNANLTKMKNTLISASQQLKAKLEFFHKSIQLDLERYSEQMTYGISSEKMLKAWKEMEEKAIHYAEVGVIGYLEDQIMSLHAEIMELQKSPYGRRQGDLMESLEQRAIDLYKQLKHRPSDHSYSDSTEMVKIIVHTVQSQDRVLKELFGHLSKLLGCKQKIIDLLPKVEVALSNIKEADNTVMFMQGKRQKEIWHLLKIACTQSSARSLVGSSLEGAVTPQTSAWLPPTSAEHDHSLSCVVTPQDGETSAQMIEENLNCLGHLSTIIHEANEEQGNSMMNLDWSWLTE
The following applies: at 0.1 µM.

The target of test [17] is T4, Inhibitor of nuclear factor kappa-B kinase subunit alpha (Homo sapiens). The following applies: at 1 µM.
For test [18], the target named is T5, Inhibitor of nuclear factor kappa-B kinase subunit beta (Homo sapiens) (UniProt O14920).
T5 sequence (whole entry): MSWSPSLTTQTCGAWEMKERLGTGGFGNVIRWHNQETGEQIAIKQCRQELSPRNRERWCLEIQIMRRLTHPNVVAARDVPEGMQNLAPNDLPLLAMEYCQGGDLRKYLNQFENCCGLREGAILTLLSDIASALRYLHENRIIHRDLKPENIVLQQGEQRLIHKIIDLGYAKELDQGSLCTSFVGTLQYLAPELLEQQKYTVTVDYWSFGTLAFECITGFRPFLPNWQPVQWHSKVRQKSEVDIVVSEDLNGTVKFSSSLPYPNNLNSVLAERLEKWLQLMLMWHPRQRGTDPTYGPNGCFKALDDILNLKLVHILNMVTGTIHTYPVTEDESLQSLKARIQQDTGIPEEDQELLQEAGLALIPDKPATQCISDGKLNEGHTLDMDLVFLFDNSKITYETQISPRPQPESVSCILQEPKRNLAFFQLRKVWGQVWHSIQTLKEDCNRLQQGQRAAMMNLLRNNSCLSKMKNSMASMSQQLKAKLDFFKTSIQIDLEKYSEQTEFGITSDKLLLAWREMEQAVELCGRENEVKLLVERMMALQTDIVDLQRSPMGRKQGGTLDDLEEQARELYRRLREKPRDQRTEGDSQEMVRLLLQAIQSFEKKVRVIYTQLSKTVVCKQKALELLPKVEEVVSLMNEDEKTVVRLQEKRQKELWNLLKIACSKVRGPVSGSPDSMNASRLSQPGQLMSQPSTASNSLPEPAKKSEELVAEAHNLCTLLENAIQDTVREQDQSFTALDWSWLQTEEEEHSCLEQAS
The following applies: at 0.1 µM.

The target in test [19] is T5, Inhibitor of nuclear factor kappa-B kinase subunit beta (Homo sapiens). The following applies: at 1 µM.
Test [20] concerns the target T6, Inhibitor of nuclear factor kappa-B kinase subunit epsilon (Homo sapiens) (UniProt Q14164).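 Further: mean inhibition of IKKε reported, from the GSK PKIS dataset.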
T6 sequence (whole entry): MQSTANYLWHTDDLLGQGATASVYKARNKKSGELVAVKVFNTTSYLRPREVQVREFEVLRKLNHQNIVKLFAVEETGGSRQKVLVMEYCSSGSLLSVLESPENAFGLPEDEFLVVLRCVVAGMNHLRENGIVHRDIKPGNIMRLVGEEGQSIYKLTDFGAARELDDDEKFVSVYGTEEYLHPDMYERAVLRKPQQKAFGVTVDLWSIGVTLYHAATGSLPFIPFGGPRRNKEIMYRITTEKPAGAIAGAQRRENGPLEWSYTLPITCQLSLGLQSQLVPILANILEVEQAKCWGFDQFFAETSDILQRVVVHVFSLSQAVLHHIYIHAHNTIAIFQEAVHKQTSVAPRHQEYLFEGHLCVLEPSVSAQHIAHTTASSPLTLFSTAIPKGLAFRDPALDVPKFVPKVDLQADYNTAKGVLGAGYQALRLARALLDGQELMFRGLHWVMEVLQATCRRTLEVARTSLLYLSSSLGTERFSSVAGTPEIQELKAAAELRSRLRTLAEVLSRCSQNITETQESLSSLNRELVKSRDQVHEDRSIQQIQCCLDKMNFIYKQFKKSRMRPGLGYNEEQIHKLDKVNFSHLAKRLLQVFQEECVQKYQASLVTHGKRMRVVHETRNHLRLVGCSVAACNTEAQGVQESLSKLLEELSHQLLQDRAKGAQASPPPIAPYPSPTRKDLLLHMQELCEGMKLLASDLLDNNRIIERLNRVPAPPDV
Particulars: at 0.1 µM.

Molecules are shown by their SMILES.

As a reminder, the inhibition is the relative decrease from the control value, in per cent. With `Cc1ccc2c(-c3ccnc(Nc4cccc(C(F)(F)F)c4)n3)c(-c3ccccc3)nn2n1`, the inhibition in [1] is 5.59%; in test [2], -3.32%; in test [3], -2.03%; in test [4], 3.95%; in [5] it was 5.13%; in test [6] it was 0.26%. For the same compound, the inhibition was 2% in [7]; 0.44% in test [8]; -2.31% in test [9]; 0.67% in [10]; -0.04% in [11]; 0% in test [12]. Further, the inhibition in [13] was determined as 0%; in test [14] it was 1.2%; in test [15], 3.98%; in [16], 1.79%; in [17] it was 5.16%; in test [18] it was 4.63%. The inhibition in [19] is 8.3%; in test [20], 7.46%.
On to `c1ccc(Cc2nc3ccc(Nc4ncnc5ccccc45)cc3[nH]2)cc1`, for which the inhibition in test [1] is 0.6%; in test [2], -1.1%; in [3], 1.41%; in [4] it was 3.03%; in [5], 4.64%; in test [6] it was 1.66%. The inhibition in test [7] was 0.62%; in test [8], -0.98%; in test [9] it was -1.72%; in test [10] it was 1.07%; in test [11], -0.48%; in test [12], 0.11%. Further, the inhibition is -0.64% in test [13]; 3.02% in test [14]; 9.95% in test [15]; -0.9% in test [16]; 6.86% in [17]; 5.53% in test [18]. Further, the inhibition in test [19] was 8.45%; in test [20] it was 5.38%.
On to `COc1ccc2ncnc(Nc3ccc(OCc4ccccc4)cc3)c2c1`, for which the inhibition in test [1] is 1.88%; in [2], -1.2%; in test [3], -0.4%; in test [4], 2.14%; in test [5], 1.05%; in test [6], 1.99%. Besides, the inhibition in test [7] is 2.84%; in [8] it was 1.57%; in test [9] it was 1.15%; in test [10], -0.95%; in test [11], -2.59%; in test [12], 0.06%. For the same compound, the inhibition in test [13] is 0.29%; in [14], 3.44%; in [15], 7.23%; in test [16] it was 2.22%; in test [17], -0.08%; in [18], 2.67%. For the same compound, the values for the inhibition in [19] and in test [20] were 3.67% and 3.74%, respectively.
On to `COc1cccc(-n2nc(C)c3c(N/N=C(\C)c4ccncc4)ncnc32)c1`, for which the inhibition in test [1] is 0.35%; in test [2], -2.19%; in test [3], -2.27%; in test [4] it was -0.84%; in test [5], -0.14%; in test [6], -1.39%. Also, the inhibition is 6.02% in test [7]; -2.42% in test [8]; -3.63% in [9]; 1.12% in test [10]; 2.22% in test [11]; 0.03% in test [12]. The inhibition in test [13] was 0%; in [14], 2.16%; in test [15] it was 6.88%; in [16], 1.96%; in [17], -2.68%; in test [18], 1.3%. Also, the inhibition in test [19] is 1.94%; in test [20], -1.8%.
